The values below come from PubChem BioAssay AID1347150 (National Center for Advancing Translational Sciences (NCATS), 2019).

Each structure is given as a SMILES string. Results filed as inconclusive are left out. A call without a number means that no potency is given here. Active and inactive are the calls of the source. Calls come from the whole dose curve; as a rule, active = well fitted curve in the direction sought with a large enough effect; inconclusive = small, poorly fitted or top-dose-only effect, or another doubt; inactive = no such curve, though single readings can be large or run the other way. Numbered stars: 1 amine (or outer) side, 2 acyl side, 3 side chain; on linkers, the order of the positions; unused ones are H or OH. Bridge positions count the residues as written; N and C are the ends. Square brackets hold non-standard residues; d marks the D form. Peptide text beside a SMILES is read from it. I, II: the chains in the order shown. Actinocin(9to1) = Cc1c2oc3c(C)ccc(C(=O)[*:1])c3nc-2c(C(=O)[*:2])c(N)c1=O; NMeV = CN[C@H](C(=O)O)C(C)C; Sar = CNCC(=O)O

The assay relates to Zika virus NS2B-NS3 protease (linked). The experiment in a line: Optimization screen NINDS AMC qHTS for Zika virus inhibitors: Linked NS2B-NS3 protease assay. The following applies: recombinant linked NS2B-NS3 protease, AMC fluorogenic substrate; series mostly up to 52.5 µM. The source says:
Avindra Nath, Ph.D., National Institute of Neurological Disorders and Stroke (NINDS), Bethesda, MD
Radhakrishnan Padmanabhan, Ph.D., Georgetown University (GU), Washington D.C.
Zika Virus causes congenital defects, including microcephaly and is associated with Guillain-Barre syndrome, eningoencephalitis and myelitis in infected adult. […] Using a target-based approach, we hope to establish a screening paradigm to uncover novel, cell-active NS2B-NS3 protease (Zika Virus) specific inhibitors from NCATS' collection of small molecules using qHTS.
Four assay panel was created to identify potential Zika Virus inhibitors. Namely, (1) GU unlinked NS2B-NS3 AMC tagged protease qHTS, (2) GU unlinked NS2B-NS3 Rhodamine tagged protease qHTS, (3) NINDS linked NS2B-NS3 AMC tagged protease qHTS, (4) NINDS linked NS2B-NS3 Rhodamine tagged protease qHTS. Active compounds were re-acquired and re-screened to confirm inhibition. Inhibitors were further screened against various confirmatory and counterscreens in dose response format.
Early Translation Branch (ETB)
National Center for Advancing Translational Sciences (NCATS), Rockville, MD
National Institute of Health (NIH), Bethesda, Maryland
For the linked assay, Nath lab (NINDS) provided the purified linked NS2B-NS3 protease which is consists of hydrophilic domain of NS2B linked to the NS3 protease domain by a flexible (-GGGGSGGGG-) linker. Control compound aprotinin is obtained from Thermo Scientific (#78432; Waltham, Massachusetts). NS2B-NS3 AMC substrate (Bz-Nle-Lys-Arg-Arg-AMC; Nle-KRR-AMC) purchased from Bachem (#I-1995; Torrance, CA). Ac-VKTGKR-AMC purchased from Genscript or Bachem, Ac-FAAGKR-AMC purchased from Genscript, Ac-GLVKRR-AMC purchased from Genscript, Ac-LKKR-AMC purchased from Genscript.
NINDS AMC linked NS2B-NS3 protease qHTS protocol:
Briefly, 3 microL of Zika virus linked NS2B-NS3 protease (1 nM for linked final concentration), in assay buffer (10 mM Tris-HCl pH 8.0 with 0.01% Tween 20) was dispensed into a 1,536-well solid-bottom black plate (Greiner Bio One, Monroe, NC). Twenty-three nL of compounds (final concentration range 7.28 nM to 114 microM) or control Aprotinin (final concentration range 3.47 nM to 114 microM) were transferred via Wako Pin-tool (Wako Automation, Richmond, VA). Samples were incubated (room temperature, protected from light) for 15 minutes followed by a 1 microL AMC substrate addition of (final concentration of 10 microM; Km = 18.3 µM). Plates were then read immediately on a ViewLux High-throughput CCD imager (PerkinElmer, Waltham, MA) equipped with standard UV fluorescence optics (340(30) nm excitation, 450(20) nm emission) then incubated (room temperature, protected from light) for 15 minutes (~20% conversion). The change in fluorescence intensity over the 15-minute reaction period was normalized against no-inhibitor and no-enzyme controls and the resulting percent inhibition data were fitted to a 4-parameter Hill equation. Aprotinin was used as the intraplate control.
`O=C1c2c(O)ccc([N+](=O)[O-])c2C(=O)c2c([N+](=O)[O-])ccc(O)c21`: the Potency was 44.1 µM (active).

With `CCC(CC)(NC(=O)C(C)C)C(=O)N[C@@H](CCCN=C(N)N)C(=O)NC1(C(=O)NC(c2ccc(F)cc2)c2ccc(F)cc2)CCCC1`, the Potency result is “inactive”.

As for `O=C(Nc1ccc([N+](=O)[O-])cc1Cl)c1cc(Cl)ccc1O`, the Potency result was “inactive”.

On to `CCOc1ccc(C2C(=O)N(C3CCCCC3)CC(=O)N2Cc2ccc(F)cc2)cc1OC` (stereo not given), for which the Potency result was “inactive”.

In the case of `CC1OC(OC2C(O)CC(OC3C(O)CC(OC4CCC5(C)C(CCC6C5CC(O)C5(C)C(C7=CC(=O)OC7)CCC65O)C4)OC3C)OC2C)CC(O)C1O` (stereo not given), the Potency entry is “inactive”.

With `CC(=O)Nc1ccc([C@H](C)C(=O)Nc2ncc(C(C)C)s2)cc1`, the Potency entry is “inactive”.

Regarding `C[C@H]1O[C@@H](O[C@H]2CC[C@@]3(C)[C@H](CC[C@@H]4[C@@H]3C[C@@H](O)[C@]3(C)[C@@H](C5=CC(=O)OC5)CC[C@]43O)C2)C[C@H](O)[C@@H]1O[C@H]1C[C@H](O)[C@H](O[C@H]2C[C@H](O)[C@H](O[C@@H]3O[C@H](CO)[C@@H](O)[C@H](O)[C@H]3O)[C@@H](C)O2)[C@@H](C)O1`, the Potency result is “inactive”.

For the compound `NC(=O)C(=O)O`, the Potency result was “inactive”.

As to `S=c1nc[nH]c2nc[nH]c12`, the Potency result is “inactive”.

With `Nc1ncnc2c1ncn2[C@@H]1O[C@H](C[C@@H](N)CC[C@H](N)C(=O)O)[C@@H](O)[C@H]1O`, the Potency result is “inactive”.

Take `CC(C)C[C@H](NC(=O)[C@H](Cc1ccccc1)NC(=O)c1cnccn1)B(O)O`: the Potency result was “inactive”.

On to `COc1c2occc2cc2ccc(=O)oc12`, for which the Potency entry is “inactive”.

For `CCCCOc1ccc(C2C(=O)N(C3CCCCC3)CC(=O)N2C2CCCCC2)cc1` (stereo not given), the Potency entry is “inactive”.

For the compound `Nc1ccn([C@@H]2O[C@H](CO)[C@@H](O)C2(F)F)c(=O)n1`, the Potency entry was “inactive”.

As for `CC[C@@H](C)[C@H]1O[C@]2(CC[C@H]1C)C[C@@H]1C[C@@H](CC=C(C)[C@@H](O[C@H]3C[C@H](OC)[C@@H](O[C@H]4C[C@H](OC)[C@@H](O)[C@H](C)O4)[C@H](C)O3)[C@@H](C)C=CC=C3CO[C@@H]4[C@H](O)C(C)=C[C@@H](C(=O)O1)[C@]34O)O2`, the Potency result was “inactive”.

As for `CC(C)(C)CC(C)(C)c1ccc(OCCOCC[N+](C)(C)Cc2ccccc2)cc1`, the Potency entry is “inactive”.

On to `COC(=O)Nc1nc2ccc(C(=O)c3ccccc3)cc2[nH]1`, for which the Potency entry is “inactive”.

In the case of `CN1CCN(C(=O)CCN2C(=O)/C(=C\c3ccccc3F)SC2=S)CC1`, the Potency result is “inactive”.

In the case of `CCOc1ccc(C2C(=O)N(C3CCCCCC3)CC(=O)N2CCc2ccc(Cl)cc2)cc1OC` (stereo not given), the Potency entry was “inactive”.

As to `C[C@H]1O[C@@H](O[C@H]2[C@@H](O)C[C@H](O[C@H]3[C@@H](O)C[C@H](O[C@H]4CC[C@@]5(C)[C@H](CC[C@@H]6[C@@H]5C[C@@H](O)[C@]5(C)[C@@H](C7=CC(=O)OC7)CC[C@]65O)C4)O[C@@H]3C)O[C@@H]2C)C[C@H](O)[C@@H]1O`, the Potency entry is “inactive”.

Consider `CC(C)C[C@@H](NC(=O)[C@H](Cc1ccccc1)NC(=O)c1cnccn1)B(O)O`, for which the Potency result is “inactive”.

On to `Cc1c2oc3c(C)ccc(C(=O)N[C@@H]4C(=O)N[C@H](C(C)C)C(=O)N5CCC[C@H]5C(=O)N(C)CC(=O)N(C)[C@@H](C(C)C)C(=O)O[C@@H]4C)c3nc-2c(C(=O)N[C@@H]2C(=O)N[C@H](C(C)C)C(=O)N3CCC[C@H]3C(=O)N(C)CC(=O)N(C)[C@@H](C(C)C)C(=O)O[C@@H]2C)c(N)c1=O` (I: T[dV]P[Sar][NMeV] / II: T[dV]P[Sar][NMeV]; ester I:1-I:C, II:1-II:C; linker I:N-II:N via Actinocin(9to1)), for which the Potency result was “inactive”.

For `Nc1nc(=S)c2[nH]cnc2[nH]1`, the Potency entry was “inactive”.

Take `CC[C@H](C)[C@H]1O[C@]2(CC[C@@H]1C)C[C@@H]1C[C@@H](C/C=C(\C)[C@@H](O[C@H]3C[C@H](OC)[C@@H](O[C@H]4C[C@H](OC)[C@@H](O)[C@H](C)O4)[C@H](C)O3)[C@@H](C)/C=C/C=C3\CO[C@@H]4[C@H](O)C(C)=C[C@@H](C(=O)O1)[C@]34O)O2`: the Potency entry is “inactive”.

For `CO[C@H]1C[C@H](O[C@@H]2/C(C)=C/C[C@@H]3C[C@@H](C[C@]4(CC[C@H](C)[C@@H](C5CCCCC5)O4)O3)OC(=O)[C@@H]3C=C(C)/C(=N/O)[C@H]4OC/C(=C\C=C\[C@@H]2C)[C@]43O)O[C@@H](C)[C@@H]1O`, the Potency result is “inactive”.

In the case of `Cc1nc(Nc2ncc(C(=O)Nc3c(C)cccc3Cl)s2)cc(N2CCN(CCO)CC2)n1`, the Potency was 355 µM (active).

Consider `CO[C@H]1C[C@@H](O[C@@H]2/C(C)=C/C[C@@H]3C[C@@H](C[C@]4(CC[C@H](C)[C@@H](C5CCCCC5)O4)O3)OC(=O)[C@@H]3C=C(C)/C(=N/O)[C@H]4OC/C(=C\C=C\[C@@H]2C)[C@]43O)O[C@@H](C)[C@H]1O`, for which the Potency entry is “inactive”.

For the compound `OC(c1cc(C(F)(F)F)nc2c(C(F)(F)F)cccc12)C1CCCCN1` (stereo not given), the Potency entry is “inactive”.

Consider `Cn1cnc([N+](=O)[O-])c1Sc1ncnc2nc[nH]c12`, for which the Potency entry was “inactive”.

In the case of `CC=CCC(C)C(O)C1C(=O)NC(CC)C(=O)N(C)CC(=O)N(C)C(CC(C)C)C(=O)NC(C(C)C)C(=O)N(C)C(CC(C)C)C(=O)NC(C)C(=O)NC(C)C(=O)N(C)C(CC(C)C)C(=O)N(C)C(CC(C)C)C(=O)N(C)C(C(C)C)C(=O)N1C` (stereo not given), the Potency result was “inactive”.

In the case of `C[C@H](NC(=O)C(=O)Nc1ccccc1C(C)(C)C)C(=O)N[C@@H](CC(=O)O)C(=O)COc1c(F)c(F)cc(F)c1F`, the Potency entry was “inactive”.

As to `Nc1ncnc2c1ncn2[C@@H]1O[C@H](CSCC[C@H](N)C(=O)O)[C@@H](O)[C@H]1O`, the Potency result is “inactive”.

As for `O[C@@H](c1cc(C(F)(F)F)nc2c(C(F)(F)F)cccc12)[C@H]1CCCCN1`, the Potency result is “inactive”.

Take `CCc1nc(N)nc(N)c1-c1ccc(Cl)cc1`: the Potency entry was “inactive”.

Take `N[C@H](C(=O)O)c1ccc(O)cc1`: the Potency result was “inactive”.

As for `CC(C)N=c1cc2n(-c3ccc(Cl)cc3)c3ccccc3nc-2cc1Nc1ccc(Cl)cc1`, the Potency result is “inactive”.

On to `CC[C@@H]1O[C@]2(C=C[C@@H]1C)C[C@H]1C[C@H](CC=C(C)[C@@H](O[C@@H]3C[C@H](OC)[C@H](O[C@@H]4C[C@H](OC)[C@H](O)[C@H](C)O4)[C@H](C)O3)[C@@H](C)C=CC=C3CO[C@@H]4[C@@H](O)C(C)=C[C@@H](C(=O)O1)[C@]34O)O2`, for which the Potency entry was “inactive”.

Consider `C[S+](CC[C@H](N)C(=O)O)C[C@H]1O[C@@H](n2cnc3c(N)ncnc32)[C@H](O)[C@H]1O` (stereo not given in full), for which the Potency entry is “inactive”.

Take `O=c1cc(-c2ccccc2)oc2cc(O)c(O)c(O)c12`: the Potency result was “inactive”.

As for `O=C1c2cccc3c2[C@@H](CCC3)CN1[C@@H]1CN2CCC1CC2`, the Potency result was “inactive”.
